Bioassay records deposited in PubChem BioAssay by National Center for Advancing Translational Sciences (NCATS).
Sampled rows, rich in hits. Any-hit rate of the full collection: about 15%.
ALOX12 inh = blocks human arachidonate 12S-lipoxygenase; purified 12hLO, xylenol orange hydroperoxide absorbance; 580,000 tested, 1.1% active; Potency, µM (top dose mostly 108 µM), for the others: at the top dose activity change, negative = inhibition, actives largely listed as inhibitors; P18054; AID 1671190
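Purified human 12hLO (150 nM final) in 25 mM Hepes, 0.01% Triton X-100, pH 7.0 was preincubated 15 min at room temperature with compound. Then 40 uM arachidonic acid was added, 30 min. Hydroperoxide was read by Fe-XO absorbance ratio 573/405 nm.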
TDP1 cell CPT = DT40-hTDP1 cell growth loss with CPT; chicken DT40 Tdp1-/-;hTDP1 cells + 20 nM CPT, ATP luminescence, 48 h; Potency, µM (highest dose often 46.2 µM), for inactives: at the top dose activity change, negative = growth inhibition, usual class: inhibitors; 420,000 tested, 12% active; also: nearly all actives have a fitted effect of over 55% in size
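Cell growth measured by CellTiter-Glo luminescence after a minimum 48 h, 37 C compound exposure with 20 nM CPT in Tdp1-knockout DT40 cells stably expressing hTDP1, seeded 400/well; qHTS titration format.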
RORgamma inh = inhibitors of mouse ROR gamma transcriptional activity; P51450; Drosophila S2 Gal4-RORgamma UAS-luciferase reporter, 20 h; Potency, µM (doses to about 53.6 µM), inactives show top-dose activity change, negative = inhibition, usual class: inhibitors; 310,000 tested, 5.4% active; AID 2551; also: nearly all actives have a fitted effect of over 60% in size
Target sequence (P51450 whole entry, looked up, the tested form may be a part): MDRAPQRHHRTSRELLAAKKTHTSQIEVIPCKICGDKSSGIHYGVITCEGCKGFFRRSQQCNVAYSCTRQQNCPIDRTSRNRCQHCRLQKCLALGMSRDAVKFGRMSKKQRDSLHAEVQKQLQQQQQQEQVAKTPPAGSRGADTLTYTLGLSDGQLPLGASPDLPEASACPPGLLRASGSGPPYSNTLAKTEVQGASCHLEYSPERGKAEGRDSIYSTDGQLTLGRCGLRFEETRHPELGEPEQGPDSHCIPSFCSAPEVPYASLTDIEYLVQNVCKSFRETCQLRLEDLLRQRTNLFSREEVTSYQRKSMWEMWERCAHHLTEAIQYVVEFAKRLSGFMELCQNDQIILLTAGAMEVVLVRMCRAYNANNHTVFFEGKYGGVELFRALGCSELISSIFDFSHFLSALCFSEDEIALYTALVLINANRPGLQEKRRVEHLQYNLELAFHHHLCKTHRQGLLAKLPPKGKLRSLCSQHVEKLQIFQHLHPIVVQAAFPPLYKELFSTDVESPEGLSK
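Drosophila S2 cells stably expressing Gal4-DBD/mouse RORγ fusion under metallothionein promoter plus UAS-luciferase; compound 1 h, then 700 uM CuSO4 induction for 20 h at ambient temperature; inhibition read as reduced luminescence.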
VP16 counter = counter-screen for ROR gamma inhibitors: Gal4-VP16 reporter | Potency, µM (top dose mostly 53.6 µM), for inactives: at the highest dose activity, negative = inhibition, hits mostly inhibitors | Drosophila S2 Gal4-VP16 UAS-luciferase, luminescence, 20 h | 310,000 tested, 3.5% active;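 also: Gal4-VP16 expression switched on by copper sulfate through the metallothionein promoter; nearly all actives have a fitted effect of over 50% in size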
ELG1 repair inh = inhibitors of ELG1-dependent DNA repair in HEK293T cells; HEK293T ELG1-luciferase reporter, luminescence, 16 h; DNA damage induced by 5-fluorouridine; 330,000 tested, 2.3% active; Potency, µM (titrated, usually from 46.1 µM), without a hit: top-dose activity change, negative = inhibition, hits mostly inhibitors; also: nearly all actives have a fitted effect of over 55% in size
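5-Fluorouridine DNA damage + compound/DMSO, 2,000 cells/well, 16 h, 37 °C/5% CO2. ONE-Glo, 30 min RT, luminescence. Readout = decrease in reporter signal.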
DT40 TDP1 no CPT = qHTS for Inhibitors of human tyrosyl-DNA phosphodiesterase 1 (TDP1): qHTS in cells in absence of CPT. DT40 Tdp1-/- hTDP1 cells, no CPT, ATP luminescence, 48 h. Potency, µM (series often up to 46.2 µM), for the others: top-dose activity change, negative = growth inhibition, usual class: inhibitors. 420,000 tested, 15% active. AID 686978, 2013; also: nearly all actives have a fitted effect of over 55% in size
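Readout: luminescence from CellTiter-Glo after 30 min in the dark at RT. Cells: DT40 Tdp1-/- with stable hTDP1, 400/well. Exposure: compounds alone, ≥48 hr, 37 °C.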
Active calls of the source: *; ? = inconclusive; nt = no result given; [ ] = dose if it differs, or a comment. Calls follow the shape of the dose curve; as a rule, active = well fitted curve in the direction sought with a large enough effect; inconclusive = small, poorly fitted or top-dose-only effect, or another doubt; inactive = no such curve, though single readings can be large; an effect the other way counts as inactive or inconclusive. % is scaled to controls: 0 for no effect and ±100 for the full control effect; potency is read from the fitted curve at half-maximal effect.

SMILES	ALOX12 inh	TDP1 cell CPT	RORgamma inh	VP16 counter	ELG1 repair inh	DT40 TDP1 no CPT
O=C(NCc1nc(-c2ccccc2)no1)c1ccc2c(c1)OCO2	8%	-15%	34%	1%	-3%	-18%
C[C@H](CO)N1C[C@H](C)[C@@H](CN(C)S(=O)(=O)c2ccccc2)Oc2ccc(NC(=O)CCC(F)(F)F)cc2C1=O	-4%	21µM*	nt	nt	0%	-30%
CCOC(=O)c1cccc(NC(=O)c2cc(C)nc3c2c(C)nn3-c2ccc(C)cc2)c1	-14%	?	nt	nt	nt	21µM*
O=S(=O)(Nc1ccc(O)c2ccccc12)c1ccc(F)cc1	?	12µM*	nt	nt	nt	9.2µM*
CC(C)c1ccc(CNCC2CCCO2)cc1 (configuration not stated)	1%	nt	nt	nt	nt	nt
Cc1ccc(C(=O)N2CCC(Cc3ccccc3)CC2)cc1S(=O)(=O)N1CCOCC1	?	?	nt	nt	?	9.2µM*
COc1cccc(CNC(=O)CSCc2cnn(-c3ccccc3)c2-n2cccc2)c1OC	0%	26µM*	8%	-3%	?	?
CCOC(=O)c1cccc(COC(=O)c2cccc(-c3nnc(-c4ccccc4)o3)c2)c1	-11%	26µM*	-5%	-29%	?	16µM*
Cn1ncc2c(N3CCN(c4ccc(F)cc4)CC3)ncnc21	-4%	?	nt	nt	nt	18µM*
CN(Cc1ccc(C(=O)NCC(F)(F)F)cc1)C(=O)Cc1cccc(C(F)(F)F)c1	1%	nt	nt	nt	nt	nt
Cc1ccc(N(Cc2ccccc2)C(=O)c2ccc(F)cc2)cc1	10%	21µM*	-1%	-5%	-2%	?
Cc1ccc(N(CC(C)C)S(=O)(=O)c2nnc(NC(=O)c3cccs3)s2)cc1	-14%	?	nt	nt	nt	23µM*
CN1C(=O)[C@H]2[C@@H](c3ccc(C(F)(F)F)cc3)N[C@]3(CCCN(Cc4ccc(Cl)cc4)C3=O)[C@H]2C1=O	-22%	1%	nt	nt	nt	16µM*
CCCN(CCC)C(=O)Cn1c(=O)n(-c2cccc(C(F)(F)F)c2)c(=O)c2c(C)c(C)sc21	-22%	23µM*	nt	nt	nt	21µM*
N#CCC(=O)Nc1ccc(C(=O)NCCC(c2ccccc2)c2ccccc2)cc1	0%	2%	1%	4%	-19%	-14%
Cc1cc(C)nc(N2CCN(c3ncnc4c3cnn4Cc3ccc(Cl)cc3Cl)CC2)n1	nt	?	-20%	-5%	-16%	3.7µM*
CCn1c2ccccc2c2c3ncc4cccn4c3ccc21	0%	4.1µM*	6%	-12%	?	6.5µM*
C=CCC[C@@H](Cc1ccc(F)cc1)C(=O)OC[C@@H](Cc1c[nH]c2ccccc12)NC(=O)[C@@H](CC=C)CC(=O)N[C@@H](CO)Cc1ccccc1	7%	23µM*	nt	nt	3%	?
O=C(c1ccco1)N1N=C2CCCCCC2C1(O)C(F)(F)F (configuration not stated)	-17%	17%	0.63µM*	1µM*	0.33µM*	-22%
CCOC(=O)c1c(C)sc2c1OC(N)=C(C#N)C21C(=O)N(Cc2cccc(F)c2)c2ccccc21 (configuration not stated)	41%	nt	nt	nt	nt	nt
COc1ccc(NC(=O)N2CC(C(=O)N(C)C)C3(CCOCC3)C2)c(OC)c1 (configuration not stated)	9%	nt	nt	nt	nt	nt
CCC1CCc2sc(C(=O)NC3CCN(Cc4ccccc4)CC3)cc2C1 (configuration not stated)	?	21µM*	nt	nt	-15%	13µM*
O=C(NC(=S)Nc1ccc(CN2CCOCC2)cc1)c1ccc2c(c1)OCCO2	0%	?	?	?	?	15µM*
O=C(NCc1ccc2c(c1)OCO2)c1ccc2c(c1)OCO2	-17%	-2%	24%	-3%	5%	-4%
O=C(/C=C/c1ccc(Cl)cc1Cl)N(Cc1ccc(Cl)cc1)C1CCS(=O)(=O)C1 (configuration not stated)	-20%	?	?	-21%	-19%	16µM*
SMILES	ALOX12 inh	TDP1 cell CPT	RORgamma inh	VP16 counter	ELG1 repair inh	DT40 TDP1 no CPT
COc1cc2[nH]c(=S)nc(NCCCOC(C)C)c2cc1OC	4%	-5%	16µM*	?	?	-26%
COc1ccc2cc(-c3cc(C(=O)OCC(=O)NC4CCS(=O)(=O)C4)c4ccccc4n3)ccc2c1 (configuration not stated)	-25%	?	2.8µM*	1.8µM*	?	?
CCOc1ccc(C(=O)c2cnc3ccc(Cl)cc3c2S(=O)(=O)c2ccc(C)cc2)cc1	5%	5.8µM*	nt	nt	nt	5.2µM*
O=C(COC(=O)COc1ccc2ccccc2c1)Nc1ccccc1	0%	nt	nt	nt	nt	nt
O=C(c1ccncc1)N1CCC2(CC1)CCN(c1cccc(-c3ccccc3)c1)CC2	?	?	21%	-14%	nt	?
CC(=O)c1c(C)[nH]c(C(=O)Nc2cccc(C)n2)c1C	-1%	-6%	?	?	?	2%
CCOC(=O)CSc1nc2ccsc2c(=O)n1C1CCN(C(=O)OCC)CC1	-1%	?	43%	11%	?	?
CCOC(=O)c1[nH]cnc1C(=O)Nc1ccccc1	7%	5%	?	?	-8%	-1%
CCc1ccc(NC(=O)C2CCN(S(=O)(=O)c3c(C)noc3/C=C/c3ccco3)CC2)cc1	-45%	?	nt	nt	nt	-28%
Clc1ccccc1-c1nc(NC2CCNCC2)c2ccccc2n1	?	10µM*	18%	-4%	nt	26µM*
CC(C)(C)N1C(=O)c2ccc(C(=O)Nc3ccc(-c4nc5ccccc5[nH]4)cc3)cc2C1=O	-12%	-14%	15%	3%	17%	?
CCOc1cc(/C=C2\SC(=NC)N(C)C2=O)cc(Cl)c1OC(C)=O	-3%	?	19%	-3%	-1%	?
